Experimental data as given in PubChem BioAssay AID1159580 (chemical genetic matrix, 2015).
Values joined by “and” are separate entries in the source; they are usually repeats but may differ in a detail not shown here. Equal entries are not always repeated. Among all 5,500 compounds or so, about 2,000 (36%) were called active. About 18% were inconclusive and are not listed. Rule as the data show it: active = normalized growth mostly below about 0.91 (no sharp cut-off); inconclusive = no clear call, values can overlap the other calls; inactive = mostly above about 0.92. This is one part of the list.

Assay: chemical genetic growth profiling, strain panel (AID 1159580);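 also: tested at 20 µM; growth read once vehicle control cultures reached saturation at 30 °C; 1 = growth at the plate median or of vehicle wells; lower values mean less growth of the strain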
Conditions: S. cerevisiae deletion strains, growth OD

Measured: normalized growth

COc1ccc2c(c1)OC1(O)COc3cc(OC)c(OC)cc3C1=C2 (stereo unspecified)
inactive: locus YAL013W, strain DEP1, stronger effect = lower value 0.99 | locus YAL021C, strain ccr4, stronger effect = lower value 1 | locus YAL026C, strain drs2, stronger effect = lower value 0.97 | locus YAL030W, strain snc1, stronger effect = lower value 0.973 | locus YBL061C, strain skt5, stronger effect = lower value 0.968 | locus YBR009C, strain hhf1, stronger effect = lower value 1 | locus YBR021W, strain FUR4, stronger effect = lower value 1.01 | locus YBR023C, strain chs3, stronger effect = lower value 0.979 | locus YBR171W, strain sec66, stronger effect = lower value 0.965 | locus YBR229C, strain ROT2, stronger effect = lower value 1.01 | locus YBR231C, strain swc5, stronger effect = lower value 0.939 | locus YBR279W, strain paf1, stronger effect = lower value 0.984 | locus YCL011C, strain gbp2, stronger effect = lower value 0.983 | locus YCL016C, strain dcc1, stronger effect = lower value 1.01 | locus YCL029C, strain bik1, stronger effect = lower value 0.981 | locus YCL069W, strain vba3, stronger effect = lower value 0.988 | locus YCR088W, strain abp1, stronger effect = lower value 0.978 | locus YDL005C, strain med2, stronger effect = lower value 0.978 | locus YDL035C, strain GPR1, stronger effect = lower value 0.974 | locus YDL040C, strain nat1, stronger effect = lower value 0.971 | locus YDL074C, strain BRE1, stronger effect = lower value 0.992 | locus YDL101C, strain DUN1, stronger effect = lower value 1.02 | locus YDL134C, strain PPH21, stronger effect = lower value 1.01 | locus YDL185W, strain tfp1, stronger effect = lower value 0.983 | locus YDL192W, strain arf1, stronger effect = lower value 0.977 | locus YDR001C, strain nth1, stronger effect = lower value 0.98 | locus YDR069C, strain doa4, stronger effect = lower value 0.961 | locus YDR101C, strain arx1, stronger effect = lower value 0.972 | locus YDR137W, strain rgp1, stronger effect = lower value 0.934 | locus YDR150W, strain NUM1, stronger effect = lower value 1.01 | locus YDR159W, strain sac3, stronger effect = lower value 0.897 | locus YDR162C, strain NBP2, stronger effect = lower value 1.01 | locus YDR195W, strain ref2 0.992 | locus YDR297W, strain sur2, stronger effect = lower value 0.978 | locus YDR318W, strain mcm21, stronger effect = lower value 0.949 | locus YDR334W, strain swr1, stronger effect = lower value 0.982 | locus YDR335W, strain msn5, stronger effect = lower value 0.996 | locus YDR388W, stronger effect = lower value 0.981 | locus YDR502C, strain sam2, stronger effect = lower value 0.985 | locus YEL003W, strain gim4, stronger effect = lower value 0.962 | locus YEL037C, strain rad23, stronger effect = lower value 0.99 | locus YEL061C, strain CIN8 (second series), stronger effect = lower value 0.978 | locus YEL061C, strain CIN8, stronger effect = lower value 1 | locus YER015W, strain faa2, stronger effect = lower value 0.993 | locus YER016W, strain bim1, stronger effect = lower value 0.971 | locus YER110C, stronger effect = lower value 0.976 | locus YER111C, strain swi4, stronger effect = lower value 0.97 | locus YER155C, strain BEM2 (second series), stronger effect = lower value 0.904 | locus YER155C, strain BEM2, stronger effect = lower value 1 | locus YER167W, strain BCK2, stronger effect = lower value 0.963 | locus YFR010W, strain ubp6, stronger effect = lower value 0.965 | locus YGL078C, strain dbp3, stronger effect = lower value 1.01 | locus YGL086W, strain mad1, stronger effect = lower value 0.97 | locus YGL167C, strain pmr1, stronger effect = lower value 0.985 | locus YGL173C, strain kem1, stronger effect = lower value 0.94 | locus YGL227W, strain vid30, stronger effect = lower value 0.978 | locus YGL240W, strain doc1, stronger effect = lower value 0.942 | locus YGL248W, strain PDE1, stronger effect = lower value 1.01 | locus YGL253W, strain hxk2, stronger effect = lower value 0.929 | locus YGR078C, strain PAC10, stronger effect = lower value 0.985 | locus YGR135W, strain pre9, stronger effect = lower value 0.985 | locus YGR229C, strain SMI1, stronger effect = lower value 0.967 | locus YGR252W, strain gcn5, stronger effect = lower value 0.873 | locus YHR013C, strain ard1, stronger effect = lower value 0.977 | locus YHR027C, strain rpn1, stronger effect = lower value 0.986 | locus YHR030C, strain SLT2, stronger effect = lower value 0.996 and 0.931 | locus YHR079C, strain IRE1 (second series), stronger effect = lower value 0.972 | locus YHR079C, strain IRE1, stronger effect = lower value 0.925 | locus YHR094C, strain hxt1, stronger effect = lower value 0.989 | locus YHR129C, strain ARP1, stronger effect = lower value 1.01 | locus YHR142W, strain chs7, stronger effect = lower value 0.926 | locus YHR200W, strain rpn10, stronger effect = lower value 0.972 | locus YIL066C, strain RNR3, stronger effect = lower value 0.986 | locus YIL073C, strain SPO22, stronger effect = lower value 0.895 | locus YIL125W, strain kgd1, stronger effect = lower value 0.997 | locus YIR030C, strain dcg1, stronger effect = lower value 0.987 | locus YJL092W, strain hpr5, stronger effect = lower value 0.979 | locus YJL095W, strain BCK1 (second series), stronger effect = lower value 0.98 | locus YJL095W, strain BCK1, stronger effect = lower value 0.965 and 0.92 | locus YJL115W, strain asf1, stronger effect = lower value 0.983 | locus YJL129C, strain trk1, stronger effect = lower value 0.979 | locus YJL134W, strain LCB3, stronger effect = lower value 1 | locus YJL154C, strain vps35, stronger effect = lower value 0.977 | locus YJL164C, strain tpk1, stronger effect = lower value 0.983 | locus YJL166W, strain qcr8, stronger effect = lower value 0.948 | locus YJL168C, strain set2, stronger effect = lower value 0.989 | locus YJL187C, strain SWE1 (second series), stronger effect = lower value 1.01 | locus YJL187C, strain SWE1, stronger effect = lower value 0.999 | locus YJR043C, strain POL32, stronger effect = lower value 0.97 | locus YJR066W, strain TOR1, stronger effect = lower value 0.9
active: locus YDR392W, strain spt3, stronger effect = lower value 0.734
